Shown are actives, neighbours in structure and some others; about 2% of the full set was active somewhere.
MCL1 BIM primary: inhibitors of human MCL1 binding to BIM-BH3 peptide; Q07820; 320,000 tested, 0.68% active; GST-MCL1 / FITC-Bim-BH3 fluorescence polarization; inhibition, % at 10.9 µM; AID 2057;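 active means inhibition above the mean inhibition of all tested compounds plus 3 SD, set per campaign, cut at about 40% in these data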;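 further: 0% = DMSO wells and 100% = unlabeled Bim-BH3 peptide control; higher means more loss of mP so more displacement of Bim peptide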
Mcl1-Noxa inh: disrupts binding of human Mcl-1 to Noxa peptide | Q07820 | TR-FRET Mcl-1/Noxa peptide binding, 2 h | 220,000 tested, 1.5% active | inhibition, % at 21.7 µM | AID 1022;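 active means compounds that cut the protein-peptide binding signal by more than 50% relative to plate controls in a single-dose test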;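 further: His-tagged Mcl-1 with rhodamine Noxa BH3 peptide and terbium anti-His antibody; 0% = Mcl-1 plus Noxa peptide wells and 100% = peptide-only wells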
Bim-Mcl-1: inhibitors of Bim-Mcl-1 interaction, human; 190,000 tested, 0.1% active; Bead-based flow cytometry, Bim peptide-Mcl-1 binding; Q07820; inhibition, % at 10 µM; in the data active means inhibition above about 40%;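 further: 0% = no compound tracer wells and 100% = peptide blocker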
Mcl1-Bid inh: disrupts binding of human Mcl-1 to Bid peptide. 220,000 tested, 0.97% active. Q07820. inhibition, % at 21.7 µM. TR-FRET Mcl-1/Bid-Dy647 peptide binding, 1536-well;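 active means compounds that cut the binding signal by more than half at the single screening dose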;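 further: His-tagged Mcl-1 with europium anti-His antibody binding Bid BH3 peptide; 0% = Mcl-1 plus peptide wells and 100% = peptide-only wells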
BCLXL inh confirm: counter-screen for MCL1 inhibitors: confirmation of human Bcl-xL inhibitors; shares compounds with MCL1 BIM primary; GST-Bcl-xL / FITC-Bim BH3 peptide FP binding; inhibition, % at 10.9 µM; 1,700 tested, 54% active; AID 2166;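 active means inhibition above a cutoff equal to the mean inhibition of all tested compounds plus 3 SD, cut at about 30% in these data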;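 further: 0% = DMSO wells and 100% = unlabeled Bim BH3 control peptide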
Target sequence (Q07817 whole entry, looked up): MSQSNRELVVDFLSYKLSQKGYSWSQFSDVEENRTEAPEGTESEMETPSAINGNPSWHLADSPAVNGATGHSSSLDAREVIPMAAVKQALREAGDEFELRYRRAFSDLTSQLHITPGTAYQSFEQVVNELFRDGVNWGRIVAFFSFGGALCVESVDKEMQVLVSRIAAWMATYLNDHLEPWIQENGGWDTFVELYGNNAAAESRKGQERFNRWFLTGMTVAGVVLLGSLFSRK
MCL1 inh confirm: confirmation of human MCL1 and BIM-BH3 interaction inhibitors; shares compounds with MCL1 BIM primary; inhibition, % at 10.9 µM; 1,700 tested, 61% active; GST-MCL1 / FITC-Bim-BH3 fluorescence polarization;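 active means inhibition above the average of all tested compounds plus 3 SD, cut at about 40% in these data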;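 further: 0% = DMSO wells and 100% = unlabeled Bim-BH3 control peptide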
* marks the source's active call; other numbers are inactive results; i = inactive; . = not tested or not shown; + = active, no number.

SMILES | MCL1 BIM primary | Mcl1-Noxa inh | Bim-Mcl-1 | Mcl1-Bid inh | BCLXL inh confirm | MCL1 inh confirm
CCOP(=O)(OCC)C(O)c1ccc(OC)cc1 (stereo unspecified) | 3.6 | -1.0 | . | -1.1 | . | .
COc1ccc(N2C(=O)/C(=C/c3cc(C)n(-c4ccc(C)cn4)c3C)C(=O)NC2=S)c(OC)c1 | 5.4 | 15.2 | 16.0 | -26.2 | . | .
Nc1c(C(=O)NCC2CCCO2)c2nc3ccccc3nc2n1Cc1ccco1 (stereo unspecified) | 58.1* | 55.4* | . | -14.7 | 7.2 | 2.9
Cc1cc(OCC(=O)NCc2ccncc2)c2c3c(c(=O)oc2c1)CCCC3 | 4.8 | . | . | . | . | .
COC(=O)C1=C(c2cccc(OC)c2OC)C[C@@H]2CC[C@H]1N2C(=O)N1CCC(C)CC1 | 8.0 | . | . | . | . | .
COc1ccc(OC)c(N2C(=O)NC(=O)/C(=C/c3ccc([N+](=O)[O-])s3)C2=O)c1 | 46.3* | 68.8* | 1.0 | -15.0 | 76.5* | 108.3*
O=C1NC(=O)N(c2ccc(Cl)cc2)C(=O)/C1=C\c1ccc(Sc2nc3ccccc3[nH]2)o1 | 73.9* | 68.5* | 4.0 | -2.3 | 29.8 | 64.5*
COc1ccccc1/C=C1/C(=N/O)C2CCN1CC2 | 4.4 | -6.4 | -3.0 | -4.5 | . | .
CN1C[C@H](CNC(=O)OCc2ccccc2)C[C@@H]2c3cccc4c3c(cn4C)C[C@H]21 | 66.9* | 5.8 | 0.0 | -17.6 | 23.8 | 39.1
CN1/C(=C\C=C\C2=[N+](C)c3ccc4ccccc4c3C2(C)C)C(C)(C)c2ccccc21 | + | i | 5.0 | -167.5 | 165.6* | 199.7*
COc1cccc2c1O[C@H]1C(=O)CC[C@H]3CN(C)CCC231 (stereo partly specified) | -8.2 | . | . | . | . | .
C[C@H](NC(=O)N1C[C@H]2C[C@@H](C1)c1cccc(=O)n1C2)C(=O)Nc1cccc(F)c1 | -5.2 | . | . | . | . | .
CN1CCN(c2ccc([N+](=O)[O-])c3no[n+]([O-])c23)CC1 | + | -30.0 | . | -33.8 | 149.4* | 180.0*
CN1CCN(c2ccc(S(C)(=O)=O)cc2[N+](=O)[O-])CC1 | -5.2 | 8.2 | -3.0 | -34.4 | . | .
O=c1[nH]c(=O)n(CCc2ccccc2)c(O)c1C=NC1CC1 | -6.0 | 3.8 | . | -18.2 | . | .
COc1cc(/C=C2\C(=O)NC(=O)N(c3ccccc3)C2=O)c([N+](=O)[O-])cc1OC | . | 20.4 | 15.0 | -77.1 | . | .
O=C1C=C2C=C[C@@H]3CC2(O1)[C@H]1CCCCN31 | 125.3* | . | . | . | 3.1 | 4.1
CN1C(=O)C(=Cc2cn(CC(=O)N3CCCC3)c3ccccc23)C(=O)N(C)C1=O | -8.3 | . | . | . | . | .
COc1ccc(OC)c(N2C(=O)/C(=C/c3ccco3)C(=O)NC2=S)c1 | 86.7* | . | . | . | 70.8* | 77.9*
C#C[C@]1(O)CC[C@H]2[C@@H]3CCC4=Cc5nc6nc7ccccc7n6cc5C[C@]4(C)[C@H]3CC[C@@]21C | 59.7* | . | . | . | 21.3 | 24.9
Cc1ccc2cc(C=C(C#N)C#N)c(Cl)nc2c1 | + | 1.1 | -3.0 | 16.9 | -117.9 | -202.5
O=C1c2cccc3cccc(c23)C(=O)N1/N=C/c1c(O)n(-c2ccccc2)c(=O)[nH]c1=O | 18.3 | 22.0 | -4.0 | -11.6 | . | .
CCN1C(=O)NC(=O)/C(=C\c2cn(CC(=O)N3CCCCC3C)c3ccccc23)C1=O (stereo unspecified) | 80.5* | . | . | . | 162.4* | +
CCOC(=O)[C@]1(C#N)[C@@H]2C=CC(C(C)=O)=CN2[C@@H](C(N)=O)[C@@H]1c1ccsc1 | 95.5* | -3.5 | -5.0 | -43.9 | 108.2* | 145.2*
O=C1NC(=S)N(c2ccc(F)cc2)C(=O)/C1=C/c1ccco1 | 68.0* | . | . | . | 72.8* | 62.4*
COC(=O)c1ccc(NC(=O)CSc2nc3ccc(N4C(=O)C5C6C=CC(C6)C5C4=O)cc3s2)cc1 (stereo unspecified) | 2.1 | -6.0 | -1.0 | -33.0 | . | .
CCOS(C)(=O)=O | -13.7 | . | . | . | . | .
